# Source: PubChem BioAssay (NCATS)
# A number with no mark means an inactive call. How the calls were made is not given here.
# Test system: HIV-1 nucleocapsid protein NCp7 (binding to TG oligonucleotide)
# Test: HIV Nucleocapsid (AID 346);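 further: potency is for inhibitors that block NC binding and lower polarization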
# Details: HIV-1 NC / fluorescein-TGTGTGTG probe, fluorescence polarization
# In short: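 Reagents dispensed (10 nM TG4xF, 100 nM HIV-1 NC), plates spun, compounds pin-transferred, then incubated 1 hr at room temperature before FP imaging. Buffer: Hepes pH 7.5, 250mM NaCl, 1uM ZnCl2, 100 uM TCEP, 5 mM 2-mercaptoethanol.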
# Potency means the concentration at half of the fitted maximal effect.
row,Compound,Potency [µM]
1,N#Cc1ccc(CN2CCC3(CCNCC3)CC2)cc1,> 20
2,CC(C)CN1CC2(CCN(C(=O)c3cnccn3)CC2)C1,> 20
3,COc1ccc2[nH]cc(CCNc3ncncc3-c3cccc(NS(C)(=O)=O)c3)c2c1,> 20
4,COCCn1c(=O)cnc2cnc(N3CCNCC3)nc21,> 20
5,COc1ccc(-n2c(=O)c(CCc3ccccc3)nc3cnc(OC)nc32)cc1,> 20
6,COc1ccc(C(=O)N2CCC[C@@]3(CCN(C(=O)Nc4cccc(C#N)c4)C3)C2)cc1,> 20
7,COc1ccccc1CN1CCC2(CC1)CCN(C(=O)c1csnn1)CC2,> 20
8,O=c1cnc2cnc(N3CCNCC3)nc2n1Cc1ccc(F)cc1,> 20
9,O=C(c1cccc(F)c1)N1CCC2(CCCN(Cc3nccs3)C2)CC1,> 20
10,O=c1c(-c2cc(F)cc(F)c2)nc2cnc(N3CCOCC3)nc2n1C1CC1,> 20
11,COCC(=O)N1CCC2(CCN(Cc3nccs3)CC2)CC1,> 20
12,CCNc1ncc2nc(-c3ccccc3)c(=O)n(-c3ccc(OC)cc3)c2n1,> 20
13,COc1ccc(CNc2cc(-c3ccccc3Cl)ncn2)c(OC)c1,> 20
14,COc1ccc(NC(=O)N2CCCC3(CCN(C(=O)c4csnn4)CC3)C2)cc1,> 20
15,COc1cccc(-c2nc(N(C)Cc3ccco3)c3ccccc3n2)c1,> 20
16,N#Cc1cccc(NC(=O)N2CCC3(CC2)CCN(C(=O)c2cccc(F)c2)CC3)c1,> 20
17,CN1CCN(c2ncc3ncc(=O)n(Cc4ccc(F)cc4)c3n2)CC1,> 20
18,COc1ccc(-n2c(=O)c(-c3cc(F)cc(F)c3)nc3cnc(N4CCOCC4)nc32)cc1,> 20
19,Cn1c(=O)c(-c2ccc(F)cc2)nc2cnc(N3CCOCC3)nc21,> 20
20,O=c1cnc2cnc(Nc3ccccc3)nc2n1C1CC1,> 20

row,Compound,Potency [µM]
1,Cc1noc(C)c1C(=O)N1CCC[C@@]2(CCN(Cc3ccccc3)C2)C1,> 20
2,Cc1cnc(CNc2ccnc(-c3ccccc3C)n2)cn1,> 20
3,COc1ccc(-c2nc3cnc(N(C)C)nc3n(C3CC3)c2=O)cc1,> 20
4,O=C(c1csnn1)N1CCC[C@@]2(CCN(C(c3ccccc3)c3ccccc3)C2)C1,> 20
5,COc1ccc(Oc2ncc3ncc(=O)n(C)c3n2)cc1,> 20
6,Cc1ccccc1-c1cncnc1N(C)Cc1ccco1,> 20
7,O=C(c1csnn1)N1CCC[C@@]2(CCN(Cc3cc(C(F)(F)F)cc(C(F)(F)F)c3)C2)C1,> 20
8,COCCn1c(=O)c(-c2ccccc2)nc2cnc(N3CCNCC3)nc21,> 20
9,O=c1c(-c2ccc(F)cc2)nc2cnc(Oc3cccc(Cl)c3)nc2n1C[C@H]1CCCO1,> 20
10,O=C(c1cccc(F)c1)N1CCC2(CCCN(Cc3ccncc3)C2)CC1,> 20
11,COCC(=O)N1CCC[C@@]2(CCN(Cc3ccccc3)C2)C1,> 20
12,CN(C)Cc1ccccc1-c1cncnc1NCc1cccnc1,> 20
13,Cc1nc2cnc(N3CCNCC3)nc2n(Cc2ccc(F)cc2)c1=O,> 4
14,CN(C)C(=O)c1ccc(-c2ccc3ncnc(N(C)Cc4ccco4)c3c2)cc1,> 20
15,COc1ccc(-n2c(=O)c(CCc3ccccc3)nc3cnc(N(C)C)nc32)cc1,> 20
16,CN1CCN(c2ccnc(-c3ccoc3)n2)CC1,> 20
17,Cc1noc(C)c1-c1nc(Nc2ccccc2)c2ccccc2n1,> 20
18,COCC(=O)N1CCC2(CC1)CN(C(c1ccccc1)c1ccccc1)C2,> 20
19,O=c1c(-c2ccccc2)nc2cnc(Nc3ccccc3)nc2n1C[C@H]1CCCO1,> 20
20,N#Cc1cccc(-c2cncnc2NCc2ccccc2)c1,> 20
